Bioassay records (PubChem BioAssay)
RORgamma inh: qHTS for inhibitors of ROR gamma transcriptional activity; AID 2551, 2010; Potency, µM (highest dose often 53.6 µM), for the others: top-dose activity change, negative = inhibition, actives largely listed as inhibitors; Nuclear receptor ROR-gamma (Mus musculus), P51450; 310,000 compounds, 5.4% hits; Drosophila S2 Gal4-RORgamma UAS-luciferase reporter, 20 h; further: nearly all actives have a fitted effect of over 60% in size
Target sequence (P51450 whole entry, looked up, the tested form may be a part): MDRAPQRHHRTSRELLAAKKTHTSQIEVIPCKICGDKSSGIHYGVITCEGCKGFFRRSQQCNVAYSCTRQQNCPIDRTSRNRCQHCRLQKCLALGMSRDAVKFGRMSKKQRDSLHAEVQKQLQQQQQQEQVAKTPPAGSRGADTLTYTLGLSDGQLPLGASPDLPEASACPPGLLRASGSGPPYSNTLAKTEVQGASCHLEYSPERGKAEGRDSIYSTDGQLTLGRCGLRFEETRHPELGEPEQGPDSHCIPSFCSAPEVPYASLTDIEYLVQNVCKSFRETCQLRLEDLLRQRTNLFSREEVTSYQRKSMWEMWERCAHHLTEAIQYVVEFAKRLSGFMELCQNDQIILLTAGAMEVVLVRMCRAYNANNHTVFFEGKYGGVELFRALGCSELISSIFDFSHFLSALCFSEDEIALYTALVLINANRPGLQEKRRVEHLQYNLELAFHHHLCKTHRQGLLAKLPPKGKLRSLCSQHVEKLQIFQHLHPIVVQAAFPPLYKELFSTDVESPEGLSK
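Drosophila S2 cells stably expressing Gal4-DBD/mouse RORγ fusion under metallothionein promoter plus UAS-luciferase; compound 1 h, then 700 uM CuSO4 induction for 20 h at ambient temperature; inhibition read as reduced luminescence.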
Gal4-VP16 FLuc: VP16 counterscreen qHTS for inhibitors of ROR gamma transcriptional activity; Drosophila S2 Gal4-VP16 UAS-luciferase, luminescence, 20 h; Potency, µM (series often up to 53.6 µM), for the others: top-dose activity, negative = inhibition, usual class: inhibitors; 310,000 compounds, 3.5% hits; AID 2546, 2010;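 further: Gal4-VP16 expression switched on by copper sulfate through the metallothionein promoter; nearly all actives have a fitted effect of over 50% in size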
PLK1 PBD block: qHTS for Inhibitors of PLK1-PDB (polo-like kinase 1 - polo-box domain): Primary Screen; Serine/threonine-protein kinase PLK1 (Homo sapiens), P53350; Plk1 PBD binding of FITC phosphopeptide, fluorescence polarization; Potency, µM, without a hit: max response, negative = inhibition, usual class: inhibitors; 360,000 compounds, 2.8% hits; further: series mostly up to about 57 µM; nearly all actives have a fitted effect of over 65% in size
ALDH1A1 inh: qHTS Assay for Inhibitors of Aldehyde Dehydrogenase 1 (ALDH1A1); Aldehyde dehydrogenase 1A1 (Homo sapiens), P00352; 220,000 compounds, 7.3% hits; AID 1030, 2008; Purified ALDH1A1, NADH fluorescence, propionaldehyde substrate; Potency, µM (top dose mostly 75.3 µM), inactives show top-dose activity, negative = inhibition, hits mostly inhibitors; active means well fitted inhibition curve with a large enough effect, not every such curve was filed as active; inconclusive means small, poorly fitted or top-dose-only effect, or another doubt; inactive means no such curve, though single readings can be large or run the other way;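 further: plate controls were no enzyme wells and a reference inhibitor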
Sfp inh: qHTS Assay for Inhibitors of Bacillus subtilis Sfp phosphopantetheinyl transferase (PPTase) | 4'-phosphopantetheinyl transferase ffp (Bacillus subtilis), Q9F4F7 | Biochemical Sfp PPTase activity, qHTS | Potency, µM, without a hit: largest response in the series, negative = inhibition, actives largely listed as inhibitors | 310,000 compounds, 3.5% hits;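 further: the enzyme is Sfp with the accession as filed and its product quenches rhodamine fluorescence; 0% = enzyme reaction without inhibitor and -100% = no enzyme wells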
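Reaction rates are the 30-min fluorescence difference (ex 525, em 598 nm) in wells containing 15 nM Sfp, 5 uM rhodamine-CoA and 12.5 uM BHQ-2-YbbR at pH 7.6 with 10 mM MgCl2.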
Numbers without * were called inactive; ? = inconclusive; · = no result given; [ ] = another dose, or the depositor's remark. Most compounds without a hit are left out; they make up all but 12% or so of the library. Unless noted, the call rests on the fitted dose curve; in most records, active means well fitted curve in the direction sought with a large enough effect; inconclusive means small, poorly fitted or top-dose-only effect, or another doubt; inactive means no such curve, though single readings can be large; an effect the other way counts as inactive or inconclusive. Unless noted, on the % scale 0 is the no-effect control and ±100 the full control effect; potency means the concentration at half of the fitted maximal effect.

SMILES	RORgamma inh	Gal4-VP16 FLuc	PLK1 PBD block	ALDH1A1 inh	Sfp inh
O=C(N/N=C/C(Br)=C/c1ccccc1)c1cccs1	-16.9%	?	-5.2%	-6.0%	56.2µM*
O=C(N/N=C/C=C/c1cccc([N+](=O)[O-])c1)c1ccncc1	7.08µM*	?	4.5%	·	-0.9%
[Li+]	·	·	·	5.0%	·
CCOC(=O)N1CCN(C(=O)C[C@@H]2C[C@@]3(C(=O)OC)CCCCC=C3N(CCc3ccc(OC)c(OC)c3)C2=O)CC1	·	·	-0.1%	·	·
CSc1cccc(NC(=O)CCCOc2cc(=O)n(C)c3ccccc23)c1	·	·	-8.8%	·	·
COc1ccc(C(C)C(=O)c2ccc(O)cc2O)cc1 (centres undefined)	-0.6%	?	·	-1.0%	20.3%
N#CC(c1ccc(Cl)cc1)c1ccc(Cl)nn1 (centres undefined)	-2.5%	6.2%	-9.3%	6.31µM*	-8.3%
Cc1ccc(N2NC(C)(c3cccs3)NC2=S)cc1 (centres undefined)	-34.3%	5.9%	?	17.8µM*	70.8µM*
COc1cccc(CN2CCC2(C)C(=O)Nc2cccc(Oc3ccccc3)c2)c1F (centres undefined)	·	·	-6.0%	·	·
Cc1ncsc1C(=O)Nc1nc2c(s1)CCCC2	-9.1%	-8.7%	-7.0%	?	-6.2%
Cn1cc(-c2nc3cncnc3n(Cc3ccccc3Cl)c2=O)c2ccccc21	-19.2%	7.6%	·	-15.0%	10.2%
CN(C)/N=N\c1nc[nH]c1C(N)=O	7.9%[16.9 µM]	4.8%[17 µM]	·	-6.3%[20.9 µM]	15.4%
NC(=O)NC(=O)CSc1nnc(-c2ccco2)n1Cc1ccccc1	18.0%	-6.4%	-9.8%	-1.5%	3.2%
O=C(CN1C(=O)CCC1=O)Nc1ccc(Br)cc1	-23.3%	-5.9%	-1.4%	2.51µM*	10.8%
c1ccc(CNc2c3c(nc4ncnn24)CCCC3)nc1	7.08µM*	-1.1%[0.365 µM]	-24.1%	-1.9%	-14.2%
Cc1cc(C(=O)N2CCC2(C)C(=O)NS(=O)(=O)c2ccccc2Cl)nn1C (centres undefined)	·	·	-11.0%	·	·
CC(=O)c1cccc(NC(=S)NC(=O)c2cncc(Br)c2)c1	10µM*	17.8µM*	-17.5%	·	?
Cc1n[nH]c(C)c1Cc1c(F)cccc1Cl	15.8µM*	-9.3%	-22.8%	·	18.8%
Cc1cccc(-n2ncc3c2CCCC3NC(=O)C2(C(N)=O)CC2)c1C (centres undefined)	?	7.94µM*	-1.7%	·	1.2%
O=[N+]([O-])c1ccc(Oc2cccc(C(F)(F)F)c2)nc1	27.3%	0.2%	26.7µM*	·	12.8%
Cc1ccc(F)c(S(=O)(=O)NC(=O)C2(C)CCN2C(=O)Cc2ccccc2)c1 (centres undefined)	·	·	-2.3%	·	·
CCCCCCCN	-12.1%	0.6%	·	-3.3%	·
COc1cc(/C=C2/C(=N)N3C=CSC3=NC2=O)ccc1OCCCOc1cc(C)ccc1C	10µM*	11.2µM*	1.7%	?	5.0%
Cn1c(=O)c2cc3c(nc2n(C)c1=O)CC(c1ccccc1)CC3=O (centres undefined)	6.4%	-9.7%	-7.6%	14.1µM*	-1.2%
CC(C)CC(NC(N)=O)C(=O)OCC(=O)N(Cc1ccccc1)Cc1ccccc1 (centres undefined)	5.2%	-0.4%	2.0%	7.7%	16.2%
SMILES	RORgamma inh	Gal4-VP16 FLuc	PLK1 PBD block	ALDH1A1 inh	Sfp inh
Cc1nc2ccccn2c1C(=O)N/N=C/c1cc(C)n(-c2ccc(Cl)cc2)c1C	20µM*	12.6µM*	-0.3%	?	-7.2%
CCc1ccc(NS(=O)(=O)c2ccc3[nH]cc(C(=O)N4CCCCC4)c(=O)c3c2)cc1	-2.1%	-5.8%	-3.1%	?	11.8%
COc1ccc(NC(=S)Nc2ccccn2)c(OC)c1	1.26µM*	-2.7%[0.365 µM]	-25.5%	?	6.5%
Cn1c(CNC(=O)c2ccco2)nnc1SCC(=O)c1ccc(Br)cc1	10.8%	-3.6%	-15.5%	·	12.2%
Cc1nc2ccc(NC(=S)NCCCO)cc2nc1C	2.3%	-18.8%	-25.7%	?	56.2µM*
COc1ccc(C(NC(C)=O)c2cc(Cl)c3cccnc3c2O)cc1OC (centres undefined)	3.98µM*	-25.1%	-3.4%	2.7%	-20.5%
CC1(C(=O)NCc2ccccc2)CN(S(C)(=O)=O)CC(=O)N1C1CC1 (centres undefined)	·	·	7.8%	·	·
